In the supplement of paper PMC10849652:
The full data set covers some 7,900 targets. This sample favours those with a hit. About 0.6% of all pairs of compound and target were hits. Unmarked numbers belong to inactive results.

What follows are targets tested with CC[C@@H]1C(=O)N(C)c2cnc(Nc3ccc(C(=O)NC4CCN(C)CC4)cc3OC)nc2N1C1CCCC1 (assay: log2 fold change, soluble protein after heating vs DMSO (PISA); higher = thermal stabilisation; K562 cells, 10 uM, 30 min; active = over 0.2 and 3.5 SD of the protein, either way, in both replicates (recomputed)).
Procedure, shortened: (§1)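 Values are thermal stability changes relative to control samples and are taken from duplicates. They are stated as log2 fold changes. Before quantification by TMTpro 16plex LC-MS/MS with equalised channel sums, K562 cells at 2×10^6 cells/mL were treated with 10 μM compound for 30 min, heated in aliquots for 3 min across 48°C-58°C, pooled, extracted in PBS with 0.5% NP-40 at 4°C, and centrifuged at 21,000xg for 90 min to give the soluble supernatant.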

Chain of UniProt O75116 (O75116 whole entry, looked up): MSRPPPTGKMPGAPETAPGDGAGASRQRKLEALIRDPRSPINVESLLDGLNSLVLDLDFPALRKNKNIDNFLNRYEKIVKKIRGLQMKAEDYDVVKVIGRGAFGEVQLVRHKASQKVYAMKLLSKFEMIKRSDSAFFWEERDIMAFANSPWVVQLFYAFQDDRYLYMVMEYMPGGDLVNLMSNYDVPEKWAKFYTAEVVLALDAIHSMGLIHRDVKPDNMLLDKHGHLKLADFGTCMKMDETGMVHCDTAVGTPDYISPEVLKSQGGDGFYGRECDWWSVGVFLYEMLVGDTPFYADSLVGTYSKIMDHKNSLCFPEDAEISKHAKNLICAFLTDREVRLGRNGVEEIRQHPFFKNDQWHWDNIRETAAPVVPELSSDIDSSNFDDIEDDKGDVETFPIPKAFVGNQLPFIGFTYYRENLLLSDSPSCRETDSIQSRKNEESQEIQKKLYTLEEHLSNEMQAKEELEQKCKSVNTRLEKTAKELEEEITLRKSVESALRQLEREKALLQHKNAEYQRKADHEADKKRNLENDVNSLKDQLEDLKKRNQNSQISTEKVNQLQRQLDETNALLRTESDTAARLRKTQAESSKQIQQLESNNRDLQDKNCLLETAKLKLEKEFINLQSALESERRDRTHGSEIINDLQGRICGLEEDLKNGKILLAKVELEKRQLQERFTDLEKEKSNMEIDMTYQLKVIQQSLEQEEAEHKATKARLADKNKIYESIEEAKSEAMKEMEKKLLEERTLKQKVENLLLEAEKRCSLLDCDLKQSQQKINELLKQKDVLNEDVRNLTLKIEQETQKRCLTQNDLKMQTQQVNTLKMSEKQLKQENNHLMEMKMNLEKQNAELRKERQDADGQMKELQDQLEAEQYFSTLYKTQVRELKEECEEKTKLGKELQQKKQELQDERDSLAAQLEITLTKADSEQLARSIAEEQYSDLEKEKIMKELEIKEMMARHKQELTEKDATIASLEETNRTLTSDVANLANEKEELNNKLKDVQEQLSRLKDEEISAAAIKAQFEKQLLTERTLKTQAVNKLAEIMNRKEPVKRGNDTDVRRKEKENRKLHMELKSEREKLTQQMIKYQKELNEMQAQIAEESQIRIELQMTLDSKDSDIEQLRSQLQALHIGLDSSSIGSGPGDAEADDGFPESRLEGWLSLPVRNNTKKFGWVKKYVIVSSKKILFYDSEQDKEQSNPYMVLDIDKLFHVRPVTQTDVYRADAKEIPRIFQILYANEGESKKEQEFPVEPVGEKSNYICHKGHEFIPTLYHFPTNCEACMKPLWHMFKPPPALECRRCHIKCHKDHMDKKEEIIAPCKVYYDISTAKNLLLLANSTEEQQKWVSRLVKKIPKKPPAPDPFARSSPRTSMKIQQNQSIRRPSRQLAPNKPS
Chain of UniProt Q9NX18 (Q9NX18 whole entry, looked up): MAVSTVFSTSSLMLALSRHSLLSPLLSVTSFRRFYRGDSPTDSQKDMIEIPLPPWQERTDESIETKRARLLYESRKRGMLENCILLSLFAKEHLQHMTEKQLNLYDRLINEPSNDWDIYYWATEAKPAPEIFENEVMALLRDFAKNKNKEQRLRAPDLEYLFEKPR
Chain of UniProt Q15418 (Q15418 whole entry, looked up): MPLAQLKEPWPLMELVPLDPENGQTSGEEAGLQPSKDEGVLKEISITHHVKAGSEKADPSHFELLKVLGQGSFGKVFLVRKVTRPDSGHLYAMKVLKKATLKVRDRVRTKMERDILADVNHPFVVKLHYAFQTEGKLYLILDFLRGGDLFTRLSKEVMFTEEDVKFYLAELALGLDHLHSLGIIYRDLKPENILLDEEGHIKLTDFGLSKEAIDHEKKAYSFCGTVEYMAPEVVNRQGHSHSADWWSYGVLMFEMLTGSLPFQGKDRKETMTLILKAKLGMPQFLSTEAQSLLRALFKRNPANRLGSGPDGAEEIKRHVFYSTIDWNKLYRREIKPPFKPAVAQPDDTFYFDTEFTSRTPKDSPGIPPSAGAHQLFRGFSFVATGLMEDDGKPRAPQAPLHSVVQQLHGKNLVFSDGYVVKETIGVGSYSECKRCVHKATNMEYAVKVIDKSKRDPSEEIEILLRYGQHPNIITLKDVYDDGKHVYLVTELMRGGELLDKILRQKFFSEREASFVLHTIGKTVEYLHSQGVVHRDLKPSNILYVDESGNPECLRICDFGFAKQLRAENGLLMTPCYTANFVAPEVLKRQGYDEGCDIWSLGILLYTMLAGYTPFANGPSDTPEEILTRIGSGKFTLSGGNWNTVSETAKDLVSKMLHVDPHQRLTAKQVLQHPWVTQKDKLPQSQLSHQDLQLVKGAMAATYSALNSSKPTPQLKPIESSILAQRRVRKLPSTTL
Chain of UniProt Q13796 (Q13796 whole entry, looked up): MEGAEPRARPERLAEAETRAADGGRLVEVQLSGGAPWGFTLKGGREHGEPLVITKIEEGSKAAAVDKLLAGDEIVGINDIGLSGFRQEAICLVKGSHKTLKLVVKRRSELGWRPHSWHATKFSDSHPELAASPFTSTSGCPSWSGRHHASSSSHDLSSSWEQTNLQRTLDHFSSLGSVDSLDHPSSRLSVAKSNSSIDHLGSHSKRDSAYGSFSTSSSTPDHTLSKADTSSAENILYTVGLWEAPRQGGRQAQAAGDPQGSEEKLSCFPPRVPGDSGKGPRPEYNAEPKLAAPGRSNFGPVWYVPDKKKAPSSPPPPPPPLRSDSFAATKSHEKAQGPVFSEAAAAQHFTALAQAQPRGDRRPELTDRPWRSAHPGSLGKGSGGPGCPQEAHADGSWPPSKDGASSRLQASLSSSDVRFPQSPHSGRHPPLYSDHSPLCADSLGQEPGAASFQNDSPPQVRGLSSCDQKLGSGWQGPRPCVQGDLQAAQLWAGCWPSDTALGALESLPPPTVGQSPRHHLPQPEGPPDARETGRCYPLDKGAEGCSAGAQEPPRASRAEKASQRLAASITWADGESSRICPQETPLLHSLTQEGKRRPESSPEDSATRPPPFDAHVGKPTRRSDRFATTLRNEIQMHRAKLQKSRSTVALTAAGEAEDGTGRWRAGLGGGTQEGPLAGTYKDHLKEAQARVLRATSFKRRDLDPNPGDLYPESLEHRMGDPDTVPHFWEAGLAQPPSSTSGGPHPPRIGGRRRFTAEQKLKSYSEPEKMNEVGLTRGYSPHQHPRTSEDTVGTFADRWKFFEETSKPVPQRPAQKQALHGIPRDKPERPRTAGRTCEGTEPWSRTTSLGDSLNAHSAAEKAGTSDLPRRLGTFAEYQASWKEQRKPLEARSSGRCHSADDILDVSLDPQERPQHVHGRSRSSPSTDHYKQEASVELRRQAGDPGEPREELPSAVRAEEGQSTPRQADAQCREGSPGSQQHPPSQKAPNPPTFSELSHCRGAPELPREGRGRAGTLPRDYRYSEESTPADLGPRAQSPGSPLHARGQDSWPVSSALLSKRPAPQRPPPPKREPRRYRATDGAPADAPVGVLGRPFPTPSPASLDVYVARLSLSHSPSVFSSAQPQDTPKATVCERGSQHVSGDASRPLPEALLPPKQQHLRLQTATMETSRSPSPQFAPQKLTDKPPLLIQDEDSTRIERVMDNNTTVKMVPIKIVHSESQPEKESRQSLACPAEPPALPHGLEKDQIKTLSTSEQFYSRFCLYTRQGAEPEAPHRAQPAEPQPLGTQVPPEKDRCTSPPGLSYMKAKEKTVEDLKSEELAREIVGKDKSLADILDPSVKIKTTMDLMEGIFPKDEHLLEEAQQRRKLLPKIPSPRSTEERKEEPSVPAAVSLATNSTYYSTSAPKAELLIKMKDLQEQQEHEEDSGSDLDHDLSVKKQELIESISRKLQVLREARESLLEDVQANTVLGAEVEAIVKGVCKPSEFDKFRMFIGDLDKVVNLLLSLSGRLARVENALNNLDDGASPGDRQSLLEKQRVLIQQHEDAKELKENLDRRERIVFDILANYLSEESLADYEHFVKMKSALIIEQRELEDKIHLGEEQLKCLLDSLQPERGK
Chain of UniProt Q96I25 (Q96I25 whole entry, looked up): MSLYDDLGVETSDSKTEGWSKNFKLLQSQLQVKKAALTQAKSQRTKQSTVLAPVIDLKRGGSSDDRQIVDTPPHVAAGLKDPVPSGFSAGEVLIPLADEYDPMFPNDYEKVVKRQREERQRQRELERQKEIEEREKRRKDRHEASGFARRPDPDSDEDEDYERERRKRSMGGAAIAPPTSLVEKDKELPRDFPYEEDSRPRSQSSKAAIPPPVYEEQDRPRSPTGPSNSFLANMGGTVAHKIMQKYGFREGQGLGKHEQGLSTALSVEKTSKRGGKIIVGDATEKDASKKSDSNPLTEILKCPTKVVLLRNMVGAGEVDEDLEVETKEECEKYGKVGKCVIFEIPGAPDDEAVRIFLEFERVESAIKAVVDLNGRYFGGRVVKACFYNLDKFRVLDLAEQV
Chain of UniProt Q5T160 (Q5T160 whole entry, looked up): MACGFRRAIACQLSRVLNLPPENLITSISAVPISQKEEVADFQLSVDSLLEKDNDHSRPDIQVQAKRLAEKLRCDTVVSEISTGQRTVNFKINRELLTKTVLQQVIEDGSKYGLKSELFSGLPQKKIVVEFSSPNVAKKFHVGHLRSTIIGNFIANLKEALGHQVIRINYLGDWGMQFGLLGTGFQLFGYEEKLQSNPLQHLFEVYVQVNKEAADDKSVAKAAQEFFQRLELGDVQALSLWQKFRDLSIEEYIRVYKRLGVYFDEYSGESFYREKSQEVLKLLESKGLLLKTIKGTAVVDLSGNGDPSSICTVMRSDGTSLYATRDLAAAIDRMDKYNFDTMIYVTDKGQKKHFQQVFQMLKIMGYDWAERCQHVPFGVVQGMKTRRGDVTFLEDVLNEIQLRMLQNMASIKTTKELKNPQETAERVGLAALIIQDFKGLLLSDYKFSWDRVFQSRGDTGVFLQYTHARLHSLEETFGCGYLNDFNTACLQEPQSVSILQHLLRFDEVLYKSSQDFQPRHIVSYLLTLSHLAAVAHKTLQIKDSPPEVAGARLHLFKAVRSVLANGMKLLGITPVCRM
Chain of UniProt P63208 (P63208 whole entry, looked up): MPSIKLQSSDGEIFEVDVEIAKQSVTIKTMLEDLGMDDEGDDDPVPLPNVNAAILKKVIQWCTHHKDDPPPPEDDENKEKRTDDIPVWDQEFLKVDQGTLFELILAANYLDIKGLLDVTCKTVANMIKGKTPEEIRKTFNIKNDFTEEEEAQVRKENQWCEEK

| Target | log2 fold change |
| --- | --- |
| RBM22 (UniProt Q9NW64) | -0.027 |
| RUFY1 (UniProt Q96T51) | -0.145 |
| RARS (UniProt P54136) | 0.059 |
| RHEB (UniProt Q15382) | 0.038 |
| RALA (UniProt P11233) | 0.084 |
| SDHAF2 (UniProt Q9NX18) | 0.089 |
| ROCK2 (UniProt O75116) | -0.033 |
| RPS18 (UniProt P62269) | 0.158 |
| RPS20 isoform 2 (UniProt P60866) | 0.114 |
| RBM12 (UniProt Q9NTZ6) | -0.181 |
| RPS6KA2 isoform 2 (UniProt Q15349) | -0.136 |
| SEH1L isoform 1 (UniProt Q96EE3) | -0.044 |
| SCAF11 (UniProt Q99590) | 0.145 |
| SLC12A9 (UniProt Q9BXP2) | 0.014 |
| RNF14 (UniProt Q9UBS8) | -0.054 |
| RARS2 (UniProt Q5T160) | -0.121 |
| SDHC (UniProt Q99643) | 0.042 |

| Target | log2 fold change |
| --- | --- |
| RBM17 (UniProt Q96I25) | -0.08 |
| RPS6KA1 isoform 2 (UniProt Q15418) | -0.223 |
| RB1CC1 (UniProt Q8TDY2) | 0.051 |
| RECQL (UniProt P46063) | -0.032 |
| SHROOM2 (UniProt Q13796) | 0.027 |
| SLBP (UniProt Q14493) | -0.052 |
| SEC23A (UniProt Q15436) | 0.149 |
| SCAF8 isoform 2 (UniProt Q9UPN6) | -0.065 |
| RIPK1 (UniProt Q13546) | -0.069 |
| RBM25 (UniProt P49756) | 0.024 |
| RAC3 (UniProt P60763) | 0.039 |
| SIDT2 isoform 2 (UniProt Q8NBJ9) | -0.035 |
| RCOR1 (UniProt Q9UKL0) | 0.116 |
| SKP1 (UniProt P63208) | -0.012 |
| SEC31A (UniProt O94979) | -0.035 |
| RPS9 (UniProt P46781) | 0.203 |
| RSL1D1 (UniProt O76021) | 0.301 |

What follows are targets tested with CC[C@@H]1C(=O)N(C)c2cnc(Nc3ccc(C(=O)N[C@H]4CC[C@H](N5CCN(CC6CC6)CC5)CC4)cc3OC)nc2N1C(C)C [volasertib] in the same assay as above.
Procedure, shortened: as §1

| Target | log2 fold change |
| --- | --- |
| RBM22 (UniProt Q9NW64) | -0.3 (active) |
| RUFY1 (UniProt Q96T51) | -0.355 (active) |
| RARS (UniProt P54136) | -0.172 |
| RHEB (UniProt Q15382) | 0.013 |
| RALA (UniProt P11233) | 0.025 |
| SDHAF2 (UniProt Q9NX18) | 0.093 |
| ROCK2 (UniProt O75116) | -0.139 |
| RPS18 (UniProt P62269) | 0.3 |
| RPS20 isoform 2 (UniProt P60866) | 0.31 |
| RBM12 (UniProt Q9NTZ6) | -0.437 (active) |
| RPS6KA2 isoform 2 (UniProt Q15349) | -0.179 |
| SEH1L isoform 1 (UniProt Q96EE3) | 0.466 (active) |
| SCAF11 (UniProt Q99590) | 0.153 |
| SLC12A9 (UniProt Q9BXP2) | -0.034 |
| RNF14 (UniProt Q9UBS8) | -0.288 (active) |
| RARS2 (UniProt Q5T160) | -0.238 (active) |
| SDHC (UniProt Q99643) | 0.036 |

| Target | log2 fold change |
| --- | --- |
| RBM17 (UniProt Q96I25) | -0.422 (active) |
| RPS6KA1 isoform 2 (UniProt Q15418) | -0.212 |
| RB1CC1 (UniProt Q8TDY2) | -0.022 |
| RECQL (UniProt P46063) | -0.014 |
| SHROOM2 (UniProt Q13796) | 0.068 |
| SLBP (UniProt Q14493) | -0.034 |
| SEC23A (UniProt Q15436) | -0.156 |
| SCAF8 isoform 2 (UniProt Q9UPN6) | -0.27 |
| RIPK1 (UniProt Q13546) | -0.478 (active) |
| RBM25 (UniProt P49756) | -0.239 |
| RAC3 (UniProt P60763) | 0.075 |
| SIDT2 isoform 2 (UniProt Q8NBJ9) | 0.055 |
| RCOR1 (UniProt Q9UKL0) | 0.001 |
| SKP1 (UniProt P63208) | -0.02 |
| SEC31A (UniProt O94979) | -0.354 (active) |
| RPS9 (UniProt P46781) | 0.339 |
| RSL1D1 (UniProt O76021) | 0.399 |

Each target was assayed with CC[C@H](C)N1C=C(C2=C(C=C(C=C21)C3=CN=C(C=C3)N4CCNCC4)C(=O)NCC5=C(C=C(NC5=O)C)C)C in the same assay as above.
Procedure, shortened: as §1

| Target | log2 fold change |
| --- | --- |
| RBM22 (UniProt Q9NW64) | 0.002 |
| RUFY1 (UniProt Q96T51) | 0.07 |
| RARS (UniProt P54136) | 0.072 |
| RHEB (UniProt Q15382) | -0.014 |
| RALA (UniProt P11233) | -0.044 |
| SDHAF2 (UniProt Q9NX18) | -0.081 |
| ROCK2 (UniProt O75116) | -0.009 |
| RPS18 (UniProt P62269) | -0.011 |
| RPS20 isoform 2 (UniProt P60866) | -0.009 |
| RBM12 (UniProt Q9NTZ6) | 0.114 |
| RPS6KA2 isoform 2 (UniProt Q15349) | 0.034 |
| SEH1L isoform 1 (UniProt Q96EE3) | -0.019 |
| SCAF11 (UniProt Q99590) | -0.092 |
| SLC12A9 (UniProt Q9BXP2) | -0.016 |
| RNF14 (UniProt Q9UBS8) | 0.037 |
| RARS2 (UniProt Q5T160) | -0.003 |
| SDHC (UniProt Q99643) | -0.1 |

| Target | log2 fold change |
| --- | --- |
| RBM17 (UniProt Q96I25) | 0.085 |
| RPS6KA1 isoform 2 (UniProt Q15418) | 0.053 |
| RB1CC1 (UniProt Q8TDY2) | -0.086 |
| RECQL (UniProt P46063) | 0.002 |
| SHROOM2 (UniProt Q13796) | -0.243 |
| SLBP (UniProt Q14493) | 0.013 |
| SEC23A (UniProt Q15436) | 0.1 |
| SCAF8 isoform 2 (UniProt Q9UPN6) | 0.037 |
| RIPK1 (UniProt Q13546) | 0.12 |
| RBM25 (UniProt P49756) | -0.019 |
| RAC3 (UniProt P60763) | -0.082 |
| SIDT2 isoform 2 (UniProt Q8NBJ9) | -0.026 |
| RCOR1 (UniProt Q9UKL0) | 0.212 |
| SKP1 (UniProt P63208) | -0.027 |
| SEC31A (UniProt O94979) | 0.021 |
| RPS9 (UniProt P46781) | 0.02 |
| RSL1D1 (UniProt O76021) | 0.012 |
